Experimental findings from PubChem BioAssay (NCATS) are described below.

The nature of test [1]: Viability qHTS for spleen associated tyrosine kinase inhibitor (SYKi) drug resistant MV4-11 cells (AID 1963824). Note: nearly all actives have a fitted effect of over 35% in size. To be noted: SYKi-resistant MV4-11 viability, CellTiter-Glo, 72 h; series mostly up to 45 µM. In outline:
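SYK-inhibitor-resistant MV4-11 AML cells were seeded at 500 per well onto compound and cultured 72 hours (37 °C, 5% CO2). CellTiter-Glo was then added, and after 10 min at room temperature, luminescence gave viability.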
(In qHTS, concentration-response curves come from the screen itself.)

Test [2] can be described thus: Quantitative highthroughput screen to assess conditional lethalithy of NOMO1 cells grown in RPMI1640 with untreated serum (RPMI+s) (AID 1963876). Note: nearly all actives have a fitted effect of over 35% in size. The following applies: NOMO1 AML cells in RPMI+serum, CellTiter-Glo viability, 48 h; series mostly up to 45.8 µM. Put shortly:
(§1)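 Each medium arm—HPLM with 10% dialyzed FBS, or RPMI1640 with 5 mM glucose and 10% untreated or dialyzed FBS—was screened against an 11-point, 3-fold compound titration for 48 h at 37 °C, with CellTiter-Glo luminescence as endpoint.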
For orientation: Cellular ATP, detected with luciferase, serves as a proxy for viable cell number.

The nature of test [3]: Quantitative highthroughput screen to assess conditional lethalithy of NOMO1 cells grown in RPMI1640 with dialyzed fetal bovine serum (RPMI+ds) (AID 1963877). Note: nearly all actives have a fitted effect of over 30% in size. To be noted: NOMO1 in RPMI+dialyzed FBS viability, ATP luminescence, 48 h; series mostly up to 45.8 µM. Put shortly: as §1
A short description of test [4]: Quantitative highthroughput screen to assess conditional lethalithy of NOMO1 cells grown in Human Plasma-Like Medium with dialyzed fetal bovine serum (HPLM+ds) (AID 1963878). Note: nearly all actives have a fitted effect of over 35% in size. The following applies: NOMO1 AML cells in HPLM+ds, CellTiter-Glo viability, 48 h; series mostly up to 45.8 µM. In outline:
as §1

Test [5] can be described thus: Quantitative highthroughput screen to assess conditional lethalithy of P12 Ichikawa cells grown in Human Plasma-Like Medium with dialyzed fetal bovine serum (HPLM+ds) (AID 1963879). Note: nearly all actives have a fitted effect of over 35% in size. To be noted: ATP luminescence, 48 h; Potency: viability; series mostly up to 45.8 µM. Put shortly: as §1
Test [6] in a line: Quantitative highthroughput screen to assess conditional lethalithy of P12 Ichikawa cells grown in RPMI1640 with dialyzed fetal bovine serum (RPMI+ds) (AID 1963880). Note: nearly all actives have a fitted effect of over 35% in size. To be noted: ATP luminescence, 48 h; Potency: P12-Ichikawa viability; series mostly up to 45.8 µM. In outline:
as §1

Test [7] is described as follows: Quantitative highthroughput screen to assess conditional lethalithy of P12 Ichikawa cells grown in RPMI1640 with untreated serum (RPMI+s) (AID 1963881). Note: nearly all actives have a fitted effect of over 35% in size. The following applies: ATP luminescence, 48 h; Potency: viability; series mostly up to 45.8 µM. In outline: as §1
Test [8] is described as follows: Quantitative highthroughput screen to assess conditional lethalithy of SEM cells grown in Human Plasma-Like Medium with dialyzed fetal bovine serum (HPLM+ds) (AID 1963882). Note: nearly all actives have a fitted effect of over 35% in size. To be noted: SEM B-ALL cells in HPLM+ds, CellTiter-Glo viability, 48 h; series mostly up to 45.8 µM. Put shortly: as §1
The nature of test [9]: Quantitative highthroughput screen to assess conditional lethalithy of SEM cells grown in RPMI1640 with unreated serum (RPMI+s) (AID 1963883). Note: nearly all actives have a fitted effect of over 35% in size. To be noted: SEM B-ALL cells, CellTiter-Glo viability, 48 h; series mostly up to 45.8 µM. In outline:
as §1

Test [10] in a line: Quantitative highthroughput screen to assess conditional lethalithy of SEM cells grown in RPMI1640 with dialyzed fetal bovine serum (RPMI+ds) (AID 1963884). Note: nearly all actives have a fitted effect of over 35% in size. To be noted: SEM B-ALL cells, RPMI+dialyzed FBS, CellTiter-Glo viability, 48 h; series mostly up to 45.8 µM. In outline: as §1
The nature of test [11]: Cellular viability qHTS for adrenocortical cancer (ACC) cell line NCI-H295R (AID 1963990). Note: nearly all actives have a fitted effect of over 60% in size. To be noted: CellTiter-Glo ATP luminescence, 48 h; series mostly up to 46.1 µM. In outline:
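Compound titrations (up to 46 uM final) are applied to NCI-H295R cultures for 48 h at 37C. Viable cell number is estimated by CellTiter-Glo signal, normalised to DMSO and doxorubicin controls.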

A short description of test [12]: Cellular viability qHTS for adrenocortical cancer (ACC) cell line SW-13 (AID 1963989). Note: nearly all actives have a fitted effect of over 65% in size. The following applies: SW-13 ACC cells viability, CellTiter-Glo, 48 h; activity (max response): stronger effect = lower value. Put shortly: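 48 h treatment, SW-13 in ITS/DMEM serum-free; doses up to 46 uM; readout CellTiter-Glo luminescence; curve fit four-parameter logistic.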

The structures appear in SMILES notation. “And” between values parts separate entries of the source, which are not always exact repeats. Equal entries are not always repeated. Inconclusive results are not listed. The source made the active and inactive calls. Calls come from the whole dose curve; as a rule, active = well fitted curve in the direction sought with a large enough effect; inconclusive = small, poorly fitted or top-dose-only effect, or another doubt; inactive = no such curve, though single readings can be large; an effect the other way counts as inactive or inconclusive.
Potency is the fitted concentration of half-maximal effect.

As to `CCCn1c(=O)c2[nH]c(-c3ccc(OCC(=O)O)cc3)nc2n(CCC)c1=O`, the Potency entry in [1] is “inactive”.

Turning to `C=C1CC2OC(=O)C(COC)C2C(OC(=O)/C(C)=C\C)CC2(C)OC1=CC2=O` (stereo not given), in [1], the Potency was 0.805 µM (active).

With `CC1(C)Cc2c(-c3ccccc3)c(-c3ccc(Cl)cc3)c(CC(=O)O)n2C1`, the Potency in test [1] was 9.2 µM (active). In addition, the Potency entry in test [2], in test [3], in test [4], in test [5], in [6] and in [7] was “inactive” throughout. Further, the Potency result in test [8], in test [9] and in test [10] was “inactive” throughout.

Consider `C[C@H]1[C@H](C)CC[C@]2(C(=O)O)CC[C@]3(C)C(=CCC4[C@@]5(C)C[C@@H](O)[C@H](O)C(C)(C)C5CC[C@]43C)[C@H]12` (stereo not given in full), for which the Potency entry in [1] is “inactive”.

On to `CSCC[C@H](NC(=O)[C@H](CO)NC(=O)[C@H](CCC(=O)O)NC(C)=O)C(=O)N[C@H](C=O)CC(=O)O`, for which the Potency in [1] is 1.5 µM (active).

For `CC1(C)CC23[C@@H]4CC(=O)[C@@H]2COC(=O)[C@@H]3CC[C@H]41`, in test [1], the Potency was 1.64 µM (active).

For the compound `CN1CCC(=C2c3ccccc3C=Cc3ccccc32)CC1`, the Potency in [1] was 18.8 µM (active); in [11], 3980 nM (active). Besides, the Potency result in test [2], in [3], in test [4], in [5], in test [6] and in test [7] was “inactive” each time. Besides, the Potency entry in test [8] and in test [9] was “inactive” in each case.

For the compound `CC(C)c1nn(-c2c(Cl)cccc2Cl)c2nc(Cc3ccc(OCCO)cc3)[nH]c(=O)c12`, the Potency in test [1] is 0.0206 µM (active); in test [2], 118 nM (active); in test [3], 105 nM (active); in [4], 118 nM (active); in test [5], 166 nM (active); in test [6], 148 nM (active). Further, the Potency in test [7] was 148 nM (active); in [8] it was 105 nM (active); in [10], 148 nM (active); in [12], 50.1 nM (active); in test [11] it was 100 nM (active).

Turning to `CN(NC(=O)CC(=O)NN(C)C(=S)c1ccccc1)C(=S)c1ccccc1`, the Potency in test [1] was 46.1 nM (active) and 4.2 nM (active); in test [2], 66 nM (active); in test [3] it was 58.8 nM (active); in [4], 66 nM (active); in [5], 83.1 nM (active); in [6], 74.1 nM (active). In addition, the values for the Potency in test [7], in test [9] and in [10] were 74.1 nM (active), 41.7 nM (active) and 41.7 nM (active), respectively.
